NPR1 activator: GC-A (human) enzyme activation | HEK293 GC-A cells, cGMP TR-FRET, EC30 ANP; 0% at EC30 ANP, 100% saturating ANP | P16066 | 370,000 tested, 0.14% active | activation, % at 10 µM; in the data active means activation above about 40%
Target sequence (P16066 whole entry, looked up): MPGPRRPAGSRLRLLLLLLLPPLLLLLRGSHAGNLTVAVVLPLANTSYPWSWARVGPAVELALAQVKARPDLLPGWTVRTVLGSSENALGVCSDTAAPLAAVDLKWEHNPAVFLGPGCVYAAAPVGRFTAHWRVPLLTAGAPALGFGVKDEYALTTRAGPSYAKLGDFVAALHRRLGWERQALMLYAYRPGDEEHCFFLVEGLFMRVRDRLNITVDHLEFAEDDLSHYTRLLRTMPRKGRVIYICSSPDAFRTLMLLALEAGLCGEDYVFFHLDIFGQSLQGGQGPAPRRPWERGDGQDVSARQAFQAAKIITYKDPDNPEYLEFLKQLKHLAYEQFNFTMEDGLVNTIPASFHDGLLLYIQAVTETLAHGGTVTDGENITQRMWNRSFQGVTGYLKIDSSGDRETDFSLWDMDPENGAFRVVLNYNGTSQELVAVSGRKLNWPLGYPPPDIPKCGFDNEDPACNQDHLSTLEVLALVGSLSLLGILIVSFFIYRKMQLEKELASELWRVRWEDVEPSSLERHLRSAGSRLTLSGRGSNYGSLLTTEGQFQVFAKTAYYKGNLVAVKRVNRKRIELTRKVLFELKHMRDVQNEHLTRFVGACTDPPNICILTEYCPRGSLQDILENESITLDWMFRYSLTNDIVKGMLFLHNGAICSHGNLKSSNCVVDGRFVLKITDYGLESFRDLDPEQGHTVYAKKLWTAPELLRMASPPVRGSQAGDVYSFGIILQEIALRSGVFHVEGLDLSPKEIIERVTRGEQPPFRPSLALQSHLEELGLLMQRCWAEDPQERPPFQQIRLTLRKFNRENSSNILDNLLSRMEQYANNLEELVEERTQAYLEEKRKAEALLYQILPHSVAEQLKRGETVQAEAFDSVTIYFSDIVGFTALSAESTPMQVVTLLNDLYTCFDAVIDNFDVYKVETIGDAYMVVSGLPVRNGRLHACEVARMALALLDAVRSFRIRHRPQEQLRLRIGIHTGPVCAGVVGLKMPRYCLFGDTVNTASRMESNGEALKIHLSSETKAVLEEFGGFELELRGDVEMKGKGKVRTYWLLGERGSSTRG
ADAM17 inh: ADAM17 inhibition, QFRET primary screen. P78536. recombinant ADAM17, EDANS/DABCYL FRET peptide cleavage. inhibition, % at 6.95 µM. 370,000 tested, 0.83% active. AID 720648;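 active means inhibition above the mean of compounds lying between control limits plus 3 SD, set per campaign, cut at about 8.5% in these data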
ADAM10 inh: inhibits human ADAM10. recombinant ADAM10, EDANS/DABCYL FRET peptide cleavage, 3 h. inhibition, % at 7 µM. 370,000 tested, 0.62% active. AID 720582;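 active means inhibition above a per-campaign cutoff equal to the mean of compounds falling between control-based bounds plus 3 SD, cut at about 20% in these data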
NPR2 activator: GC-B (human) receptor activation. activation, % at 10 µM. 370,000 tested, 0.11% active. P20594. HEK293-GC-B cells, CNP EC30, cGMP TR-FRET; 0% at EC30 CNP, 100% saturating CNP;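 active means activation at 10 µM reaching about 35% in either raw or pattern-adjusted values, limit read from the data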
KLK7 zymogen act: activators of human kallikrein-7 zymogen; P49862; purified proKLK7, EDANS-DABCYL substrate fluorescence; 100% is mature enzyme control, 0% vehicle; activation, % at 7 µM; 370,000 tested, 0.9% active; AID 652039;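 active means activation above the mean of all tested compounds plus 3 SD, computed per campaign excluding outliers beyond control limits, cut at about 13% in these data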
ADAM10 confirm: human ADAM10 inhibition, confirmation. shares compounds with ADAM10 inh. ADAM10 QFRET peptide cleavage, EDANS fluorescence. inhibition, % at 6.95 µM. 2,100 tested, 1% active;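 active means inhibition above about 20% chosen separately for each screening run, limit read from the data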
ADAM17 ctr: ADAM17 inhibition, counter-screen for ADAM10 exosite hits; shares compounds with ADAM10 inh; ADAM17 QFRET peptide cleavage, EDANS fluorescence; inhibition, % at 6.95 µM; 2,100 tested, 0.5% active;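 active means mean triplicate inhibition above the solvent-only control wells' mean plus 3 SD, cut at about 12% in these data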
ADAM10 ctr: inhibits human ADAM10 in ADAM17 exosite counter-screen. shares compounds with ADAM17 inh. recombinant ADAM10, EDANS/DABCYL FRET peptide cleavage, 3 h. inhibition, % at 6.95 µM. 2,900 tested, 47% active;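 active means mean inhibition over the triplicate runs exceeds the activity threshold set in the earlier primary screen, cut at about 20% in these data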
ADAM17 confirm: human ADAM17 inhibition, confirmation; recombinant ADAM17, EDANS/DABCYL QFRET peptide cleavage; inhibition, % at 6.95 µM; 2,900 tested, 65% active; shares compounds with ADAM17 inh;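 active means mean inhibition across replicates above the hit cutoff set in the primary screen, cut at about 8.5% in these data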
Numbers stand for hits; - = inactive; . = no result shown. This is a sample that favours compounds with a hit; in the whole collection about 2.2% have one here.

SMILES	NPR1 activator	ADAM17 inh	ADAM10 inh	NPR2 activator	KLK7 zymogen act	ADAM10 confirm	ADAM17 ctr	ADAM10 ctr	ADAM17 confirm
COc1ccccc1NS(=O)(=O)c1cccc(C(=O)OCC(=O)NC2CC2)c1	-	-	-	-	-	.	.	.	.
CCCCCNc1nc(N2CCCC2)c2c(c1C#N)CCN(C)C2	-	-	-	-	-	.	.	.	.
O=C(Nc1ccc(-c2cn3ccccc3n2)cc1)c1cccs1	-	-	-	-	-	.	.	.	.
COC(=O)[C@]12C[C@H](CC(=O)NCc3cccc(C(F)(F)F)c3)C(=O)N(Cc3ccco3)C1=C[C@H](C1CCCC1)O[C@@H]2C	-	9.0	21	-	-	-	-	-	8.9
O=C(/C=C/c1ccc(Cl)cc1Cl)NCCSc1ccccc1	-	11	25	-	-	-	-	23	17
CN(Cc1cn(Cc2ccccc2)nn1)S(=O)(=O)c1ccc(F)cc1Br	-	-	-	-	-	.	.	.	.
COC(=O)[C@]12C[C@H](CC(=O)NCC3CCCCC3)C(=O)N(Cc3cccc4ccccc34)C1=C[C@H](C1CCCC1)O[C@@H]2C	-	-	-	-	-	.	.	.	.
Cc1cccc(C(O)c2ncc(-c3cccc(C(F)(F)F)c3)[nH]2)c1C (stereo not given)	-	15	22	-	-	-	-	-	-
FC(F)(F)c1cccc(NC(=S)NCc2ccc(Cl)cc2)c1	-	9.1	22	-	-	-	-	26	15
CC(=O)c1cc(C)ccc1OC(=O)c1ccncc1	-	-	-	-	-	.	.	.	.
Cc1cc(=O)oc2cc(OCC(=O)c3ccccc3)ccc12	-	-	-	-	-	.	.	.	.
CCOC(=O)c1ccc(NC(=S)N(Cc2cccnc2)Cc2ccco2)cc1	-	-	-	-	-	.	.	.	.
C=C(C)COc1ccc(-c2[nH]ncc2-c2ccccc2)c(O)c1	-	11	24	-	-	-	-	34	17
OC(c1cc(F)cc(Cl)c1)c1ncc(-c2ccc(Cl)cc2)[nH]1 (stereo not given)	-	17	29	-	-	-	-	21	11
COc1ccc(S(=O)(=O)N2CCC(c3cc(-c4cccc5ccccc45)n[nH]3)CC2)cc1	-	11	25	-	-	-	-	-	9.1
CCCCNC(=O)c1cc2c(=O)n3cccc(C)c3nc2n(Cc2ccccc2)c1=N	-	-	-	-	-	.	.	.	.
COc1ccc(-c2cn3cccnc3n2)cc1NC(=O)C(C)C	-	-	-	-	-	.	.	.	.
C1=C(c2ccccc2)Nc2ncnn2C1c1ccccc1 (stereo not given)	-	-	-	-	-	.	.	.	.
COc1ccc(C(=O)NC(=S)Nc2ccc(Cc3ccncc3)cc2)cc1	-	9.0	36	-	-	-	-	23	11
O=C(/C=C/c1ccc(O)c(O)c1)c1ccc(S(=O)(=O)N2CCCCCC2)cc1	-	18	34	-	-	-	-	27	17
COc1ccc(-c2[nH]c(-c3ccc(C(=O)O)cc3)nc2-c2ccccc2)cc1	-	-	-	-	-	.	.	.	.
CC1CC(Nc2ccccc2)=CC(=O)O1 (stereo not given)	-	-	-	-	-	.	.	.	.
